# Compound activity: PubChem BioAssay, National Center for Advancing Translational Sciences (NCATS)
# The list is not random: actives were taken first. Their share in the collection is about 19%.
# HepG2 tox: counter-screen for TGF-b inhibitors: cytotoxicity in HepG2 cells | actives 0.76% (n = 410,000) | HepG2 CAGA-GFP viability, ATP luminescence, 18 h | AID 588856 | Potency, µM (doses to about 46.1 µM), without a hit: top-dose activity change, negative = cytotoxicity, actives largely listed as cytotoxic; further: potency means the concentration at half of the fitted maximal effect
#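 CellTiter-Glo luminescence gave cytotoxicity after 18 hours at 37 degrees C. The cells were HepG2 CAGA-GFP in 1% FBS DMEM, stimulated with 500 pg/mL TGF-beta after compound addition. %Activity was normalised to no-cell wells (complete cell-killing) and DMSO (no toxicity), and curves were fitted and classified.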
# TGFb inhibitor: blocks TGF-b signaling; HepG2 CAGA-GFP TGF-b/SMAD3 reporter, GFP fluorescence, 18 h; TGF-beta stimulated, 500 pg/mL final; Potency, µM (highest dose often 46.1 µM), inactives show at the highest dose activity, negative = inhibition, usual class: inhibitors; actives 1.2% (n = 410,000); further: potency means the concentration at half of the fitted maximal effect; on the % scale 0 is the no-effect control and ±100 the full control effect; nearly all actives have a fitted effect of over 65% in size
#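 Per well, imaged GFP fluorescence of HEPG2 CAGA-GFP cells gives the signal; cells get compound, then TGF-beta (500 pg/mL final), 18 h at 37 degrees C; %Activity versus -TGF-beta and +DMSO controls.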
# IL-1B inflam inh: blocks inflammasome-driven IL-1 beta release | THP-1 LPS/ATP IL-1B secretion, AlphaLISA, 16 h; active compounds read low | actives 4.7% (n = 360,000) | activity change, % at 57.5 µM; in the data active means activity change below about -50%; inconclusive means mostly about -30% to -49%; further: on the % scale 0 is the no-effect control and ±100 the full control effect
#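 THP-1 cells pretreated 1 hr with compounds (up to 57.5 uM final), then stimulated with LPS (250 ng/mL final) plus ATP (1.25 mM final); secreted IL-1B measured by AlphaLISA after 16 hr, decreased signal indicating inhibition.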
# TDP1 cell noCPT: qHTS for Inhibitors of human tyrosyl-DNA phosphodiesterase 1 (TDP1): qHTS in cells in absence of CPT; Potency, µM (highest dose often 46.2 µM), for inactives: at the top dose activity change, negative = growth inhibition, hits mostly inhibitors; actives 15% (n = 420,000); DT40 Tdp1-/- hTDP1 cells, no CPT, ATP luminescence, 48 h; further: potency means the concentration at half of the fitted maximal effect; on the % scale 0 is the no-effect control and ±100 the full control effect; nearly all actives have a fitted effect of over 55% in size
#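 Growth kinetics read by CellTiter-Glo luminescence after ≥48 hr at 37 °C. Cells: DT40 Tdp1-/- stably carrying human TDP1, 400 per well, compound exposure in the absence of CPT (DMSO vehicle).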
# TDP1 cell CPT: DT40-hTDP1 cell growth loss with CPT; AID 686979; Potency, µM (titrated, usually from 46.2 µM), for inactives: top-dose activity change, negative = growth inhibition, usual class: inhibitors; chicken DT40 Tdp1-/-;hTDP1 cells + 20 nM CPT, ATP luminescence, 48 h; actives 12% (n = 420,000); further: potency means the concentration at half of the fitted maximal effect; on the % scale 0 is the no-effect control and ±100 the full control effect; nearly all actives have a fitted effect of over 55% in size
#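 Chicken DT40 Tdp1-/- cells stably complemented with human TDP1 were seeded at 400 cells/well in medium containing 20 nM camptothecin, exposed to pin-transferred compounds, and grown at 37 °C for at least 48 hr. Viability was read as ATP luminescence.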
# TDP1 inh: TDP1 (human) enzyme inhibition | Q9NUW8 | recombinant TDP1, AlphaScreen DNA substrate cleavage | Potency, µM (highest dose often 130 µM), inactives show at the highest dose activity change, negative = inhibition, usual class: inhibitors | actives 0.28% (n = 350,000) | AID 485290; further: potency means the concentration at half of the fitted maximal effect; on the % scale 0 is the no-effect control and ±100 the full control effect; nearly all actives have a fitted effect of over 40% in size
# Target sequence (Q9NUW8 whole entry, looked up): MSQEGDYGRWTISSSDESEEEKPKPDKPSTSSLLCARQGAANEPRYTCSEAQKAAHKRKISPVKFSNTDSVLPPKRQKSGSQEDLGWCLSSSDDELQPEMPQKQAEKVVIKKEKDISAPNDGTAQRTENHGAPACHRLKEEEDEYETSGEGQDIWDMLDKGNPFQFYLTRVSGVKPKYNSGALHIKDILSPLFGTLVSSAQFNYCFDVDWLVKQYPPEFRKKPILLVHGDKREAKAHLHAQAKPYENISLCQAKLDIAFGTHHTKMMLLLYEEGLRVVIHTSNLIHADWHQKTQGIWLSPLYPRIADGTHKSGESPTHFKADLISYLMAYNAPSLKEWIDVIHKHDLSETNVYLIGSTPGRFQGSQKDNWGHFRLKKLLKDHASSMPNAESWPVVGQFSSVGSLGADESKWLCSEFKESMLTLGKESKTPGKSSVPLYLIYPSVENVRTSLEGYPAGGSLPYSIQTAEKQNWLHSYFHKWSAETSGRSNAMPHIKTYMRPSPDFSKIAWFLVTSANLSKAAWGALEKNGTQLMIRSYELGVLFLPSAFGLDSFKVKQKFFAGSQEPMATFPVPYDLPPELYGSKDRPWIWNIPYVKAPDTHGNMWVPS
#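 Here, a 5' biotin and 3' phosphotyrosine-FITC DNA oligonucleotide reports Tdp1 activity: intact substrate bridges AlphaScreen beads, while cleavage leaves a 3' phosphate and drops signal. All incubations at room temperature.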
# * = called active by the depositor; i = inactive; ? = inconclusive; nt = no result shown; [ ] = dose if it differs, or a comment. Unless noted, the call rests on the fitted dose curve; in most records, active means well fitted curve in the direction sought with a large enough effect; inconclusive means small, poorly fitted or top-dose-only effect, or another doubt; inactive means no such curve, though single readings can be large; an effect the other way counts as inactive or inconclusive.
SMILES,HepG2 tox,TGFb inhibitor,IL-1B inflam inh,TDP1 cell noCPT,TDP1 cell CPT,TDP1 inh
O=C(O)CCn1cc(/C=C\C(=O)c2ccc(Cl)cc2)c(-c2cccc(Br)c2)n1,-32.2%,-13.1%,-93.0*,18.4µM*,?,5.3%
CCN(C(=O)c1ccccc1F)c1nc(-c2ccc(OC)cc2)cs1,-7.4%,-1.6%,0.0,20.6µM*,20.6µM*,nt
COc1ccc2ccccc2c1CNC(=O)CC1C(=O)NCCN1CC(C)(C)C (stereo not given),0.2%,19.7%,0.0,12.0%,4.7%,nt
Cc1cc(Cl)ccc1N=C1N=C(N)c2ccccc21,-9.2%,-29.4%,-23.4,?,?,3.4%
COc1cccc(Cn2cccc(NC(=O)Nc3ccc(C#N)cc3)c2=O)c1,-30.7%,?,-3.7,8.2µM*,18.4µM*,2.9%
CC(C)Oc1cccc(C(=O)C2CCCN(C(=O)c3cncs3)C2)c1 (stereo not given),-3.2%,-9.9%,26.2,-19.3%,?,5.9%
COc1ccc(CCNC(=O)c2cc3c(s2)-c2ccccc2OC3)cc1OC,-31.0%,-20.9%,nt,11.6µM*,?,?
COc1ccc(CCC(=O)NCc2ccc3c(c2)CCN3C(=O)c2cccc(C)c2)cc1,-51.2%,?,nt,4.61µM*,5.8µM*,-2.5%
CC(=O)c1ccc(NC(=O)/C(Cl)=C/c2ccccc2)cc1,0.5%,3.3%,-62.5*,0.2%,4.9%,3.7%
COc1ccc(CN2CCc3ccccc3C2)cc1Br,4.7%,0.1%,3.1,?,-2.9%,nt
Cc1cccc2cc(C(c3nnnn3C(C)(C)C)N(Cc3ccco3)CC3CCCO3)c(=O)[nH]c12 (stereo not given),-27.6%,0.0%,?,?,?,nt
CSc1ccc(NC(=O)NCc2cccnc2)cc1,-23.5%,1.6%,-21.7,1.6%,6.0%,nt
O=C1N[C@@H](Cc2ccccc2)COC(=O)[C@H](Cc2ccc(F)cc2)C/C=C\C[C@@H]1CC(=O)N(CCO)Cc1ccccc1,-8.4%,?,?,?,?,0.2%
CCCN1CCN(C(=O)c2noc3c2COc2ccc(C)cc2-3)CC1,-10.3%,-2.5%,4.0,16.4µM*,20.6µM*,nt
CN1C2CCC1CC(NC(=O)c1cccc(C(F)(F)F)c1)C2 (stereo not given),-0.4%,-3.4%,-11.8,0.0%,-6.5%,nt
CCc1nn(CC(=O)NCc2cccc(OC)c2OC)c(=O)c2cc3occc3n12,2.0%,nt,nt,-20.3%,-14.8%,-2.9%
COc1ccccc1C(=O)Oc1ccc2c(c1)O/C(=C\c1ccncc1)C2=O,-23.4%,15.4%,-0.8,13µM*,-29.9%,5.4%
O=[N+]([O-])c1ccc(-n2nnnc2-c2ccccc2)c([N+](=O)[O-])c1,15.8µM*,10µM*,-64.1*,2.91µM*,3.66µM*,4.7%
COc1ccc(C2=NS(=O)(=O)N(C)C(C(=O)NC3CCCC3)=C2)cc1OC,-5.3%,3.8%,-22.6,?,?,nt
COc1ccc(-c2csc(C(C)(O)c3cccc(F)c3)n2)cn1 (stereo not given),-13.6%,-16.7%,12.6,23.1µM*,23.1µM*,nt
COCCn1c(SCC(=O)Nc2cccc(NC(C)=O)c2)nc2c([nH]c3ccccc32)c1=O,-17.6%,4.3%,i,3.26µM*,?,0.3%
COc1ccccc1-c1noc(CCC(=O)Nc2cccc(C(F)(F)F)c2)n1,-21.7%,-7.2%,30.4,?,?,0.7%
COc1ccc(CNCc2ccc(C(=O)O)s2)cc1,8.2%,?,nt,8.2%,-4.8%,5.1%
COc1ccc(CN(C)CC(=O)N(C)CC(=O)Nc2ccccc2Br)cc1F,-6.2%,4.6%,11.6,?,-4.3%,0.5%
COc1cccc(-c2nc(CS(=O)(=O)CC(=O)Nc3cc(OC)ccc3OC)c(C)o2)c1,-63.5%,17.8%,-5.3,5.8µM*,?,8.4%
SMILES,HepG2 tox,TGFb inhibitor,IL-1B inflam inh,TDP1 cell noCPT,TDP1 cell CPT,TDP1 inh
NS(=O)(=O)c1ccc(CCNC(=O)/C=C/c2cccc([N+](=O)[O-])c2)cc1,0.2%,0.8%,11.7,?,?,-2.4%
CCCC1(c2ccccc2)NC(=O)N(CC(=O)Nc2cc(C)ccc2OC)C1=O (stereo not given),-15.3%,-26.8%,-8.6,-27.5%,3.8%,1.8%
CCOc1ccccc1C1C(C(=O)OC)=C(N)OC2=C1C(=O)CCC2 (stereo not given),10.7%,17.4%,12.2,-11.2%,-19.5%,3.0%
CCOC(=O)C1CCCN(C(=O)c2cc(S(=O)(=O)N3CCCCC3)ccc2Cl)C1 (stereo not given),-25.4%,-4.8%,-14.4,20.6µM*,20.6µM*,-7.5%
Cc1nc2c(C(=O)NCCc3ccccc3)cnn2c(C)c1Cc1c(F)cccc1Cl,-0.1%,-2.0%,nt,16.4µM*,14.6µM*,7.8%
c1ccc2c(-c3csc(-c4ccncc4)n3)c[nH]c2c1,-55.9%,16.0%,-15.4,14.6µM*,18.4µM*,2.4%
C=CC(=O)Nc1cc2c(Nc3ccc(F)c(Cl)c3)ncnc2cc1OCCCN1CCOCC1,nt,nt,nt,4.73µM*,5.31µM*,nt
CCOc1cc(C2C(C#N)=C(N)Oc3n[nH]c(CC)c32)ccc1OCCN1CCOCC1 (stereo not given),-13.2%,-2.4%,-61.0*,-10.5%,-17.5%,2.4%
Cc1cc(CNC(=O)c2cc(COc3ccc(F)c(F)c3)on2)nn1C,-9.8%,-3.5%,7.2,?,14.6µM*,2.5%
COc1ccc(C(=O)N2CCC(C(=O)c3c(C)cc(C)cc3C)CC2)cc1,1.6%,1.6%,-4.1,23.1µM*,?,0.0%
CC(=O)Nc1ccc(NC(=O)CSc2nccn2Cc2ccc3c(c2)OCO3)cc1,-46.0%,?,nt,?,?,1.1%
O=C(Nc1nc(-c2ccccn2)cs1)C1COc2ccccc2O1 (stereo not given),-13.7%,-31.0%,93.5,5.17µM*,3.26µM*,5.2%
CC(=O)Nc1cc(-c2cccc(C(=O)N(C)C)c2)cn2c(-c3ccc(C(C)=O)cc3)cnc12,-0.7%,5.8%,?,11.6µM*,16.4µM*,nt
